DT40 TDP1 CPT: growth inhibition of DT40 Tdp1-/-;hTDP1 cells with camptothecin (screen for TDP1 inhibitors). chicken DT40 Tdp1-/-;hTDP1 cells + 20 nM CPT, ATP luminescence, 48 h. actives 12% (n = 420,000). Potency, µM (top dose mostly 46.2 µM), hits mostly inhibitors; also: nearly all actives have a fitted effect of over 55% in size
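Cell growth measured by CellTiter-Glo luminescence after a minimum 48 h, 37 C compound exposure with 20 nM CPT in Tdp1-knockout DT40 cells stably expressing hTDP1, seeded 400/well; qHTS titration format.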
Six1-Eya2 inh: inhibitors of human Six1/Eya2 interaction | Q15475+O00167 | AlphaScreen GST-Six1/His-Eya2 binding, biochemical; hits give low values | activity change, % (test concentration not listed) | actives 0.56% (n = 360,000) | AID 651725; in the data active = activity change below about -65%; inconclusive = mostly about -30% to -63%
Target sequence (O00167 whole entry, looked up): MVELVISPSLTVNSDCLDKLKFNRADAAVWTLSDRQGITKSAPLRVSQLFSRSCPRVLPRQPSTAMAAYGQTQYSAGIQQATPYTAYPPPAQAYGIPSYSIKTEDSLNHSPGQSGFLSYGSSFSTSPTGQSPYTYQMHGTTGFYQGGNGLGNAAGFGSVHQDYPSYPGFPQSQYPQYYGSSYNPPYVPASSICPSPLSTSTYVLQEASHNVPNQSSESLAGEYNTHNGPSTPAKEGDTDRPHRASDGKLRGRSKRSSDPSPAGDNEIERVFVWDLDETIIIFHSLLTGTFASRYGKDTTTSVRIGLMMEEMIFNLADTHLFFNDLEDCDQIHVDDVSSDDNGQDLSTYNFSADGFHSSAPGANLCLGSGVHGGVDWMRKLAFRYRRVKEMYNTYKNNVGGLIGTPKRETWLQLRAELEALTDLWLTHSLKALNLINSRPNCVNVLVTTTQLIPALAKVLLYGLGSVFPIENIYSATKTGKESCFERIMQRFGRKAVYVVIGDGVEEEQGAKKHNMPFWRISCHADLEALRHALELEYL
Target sequence (Q15475 whole entry, looked up): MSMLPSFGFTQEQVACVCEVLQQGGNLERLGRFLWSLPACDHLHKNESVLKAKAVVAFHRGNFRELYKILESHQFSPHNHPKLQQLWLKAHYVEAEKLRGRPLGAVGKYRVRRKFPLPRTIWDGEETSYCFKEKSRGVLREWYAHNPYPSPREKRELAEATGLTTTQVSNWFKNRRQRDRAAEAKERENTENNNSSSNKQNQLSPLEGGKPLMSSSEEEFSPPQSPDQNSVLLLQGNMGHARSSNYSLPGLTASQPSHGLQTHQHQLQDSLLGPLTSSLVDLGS
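Homogeneous AlphaScreen proximity assay pairing GST-Six1 with His-tagged Eya2 (added as 5X mix: 250 nM and 500 nM) in 50 mM Tris pH 8.0, 300 mM NaCl, 1 mM TCEP. Glutathione donor and nickel acceptor beads; 1 h, 37 °C, dark.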
CtBP-E1A inh: CtBP/E1A binding inhibition; AlphaScreen GST-E1A/His-CtBP binding, 1536-well; hits give low values; activity change, % (test concentration not listed); actives 0.49% (n = 340,000); in the data active = activity change below about -65%; inconclusive = mostly about -30% to -63%
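Homogeneous bead-based format: GST-tagged E1A captured on glutathione donor beads, His-tagged CtBP on nickel acceptor beads; compounds precede bead addition by 2 h at 37 °C.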
TDP1 cell noCPT: qHTS for Inhibitors of human tyrosyl-DNA phosphodiesterase 1 (TDP1): qHTS in cells in absence of CPT | DT40 Tdp1-/- hTDP1 cells, no CPT, ATP luminescence, 48 h | Potency, µM (titrated, usually from 46.2 µM), actives largely listed as inhibitors | actives 15% (n = 420,000) | AID 686978, 2013; also: nearly all actives have a fitted effect of over 55% in size
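No-CPT arm: Tdp1-/-;hTDP1 DT40 cells (400/well) plus compounds, incubated ≥48 hr at 37 °C. Readout CellTiter-Glo luminescence.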
TDP1 inh: blocks human tyrosyl-DNA phosphodiesterase 1; Q9NUW8; recombinant TDP1, AlphaScreen DNA substrate cleavage; Potency, µM (titrated, usually from 130 µM), actives largely listed as inhibitors; actives 0.28% (n = 350,000); also: nearly all actives have a fitted effect of over 40% in size
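Tdp1 1 nM final; 15 min RT w/ cpd; substrate 15 nM, 5 min; beads 10 ug/ml, 10 min; AlphaScreen read. Neg ctrl: no enzyme.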
IL1B secr inh: inflammasome signaling inhibition, IL-1 beta readout; AID 743279; THP-1 LPS/ATP IL-1B secretion, AlphaLISA, 16 h; hits give low values; actives 4.7% (n = 360,000); activity change, % at 57.5 µM; in the data active = activity change below about -50%; inconclusive = mostly about -30% to -49%
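THP-1 cells pretreated 1 hr with compounds (up to 57.5 uM final), then stimulated with LPS (250 ng/mL final) plus ATP (1.25 mM final); secreted IL-1B measured by AlphaLISA after 16 hr, decreased signal indicating inhibition.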
Numbers stand for hits; i = inactive; ? = inconclusive; nt = no result shown; [ ] = dose if it differs, or a comment. Shown are actives, neighbours in structure and some others; about 18% of the full set was active somewhere. Unless noted, calls follow the shape of the dose curve; as a rule, active = well fitted curve in the direction sought with a large enough effect; inconclusive = small, poorly fitted or top-dose-only effect, or another doubt; inactive = no such curve, though single readings can be large; an effect the other way counts as inactive or inconclusive.

SMILES | DT40 TDP1 CPT | Six1-Eya2 inh | CtBP-E1A inh | TDP1 cell noCPT | TDP1 inh | IL1B secr inh
COC(=O)C1=CN(c2ccc(OC)cc2)C=C(C(=O)OC)C1c1ccc(C)c([N+](=O)[O-])c1 | ? | i | i | 21µM | i | i
COCCNC(=O)C1CCCN(C(=O)c2ccc3c(c2)C(C)(C)CCC3(C)C)CC1 (stereo not drawn) | 13µM | i | i | ? | nt | i
COc1ccc(Cc2nnc(NC(=O)Cn3cnc4c3c(=O)n(C)c(=O)n4C)s2)cc1OC | i | i | i | i | i | i
CN(CC(=O)Nc1c(Cl)cccc1Cl)C(=O)c1cccc(-n2cccc2)c1 | 16.4µM | i | i | i | nt | i
COc1ccc(S(=O)(=O)N(Cc2ccccc2)Cc2nc3ccccc3c(=O)[nH]2)cc1 | 4.6µM | i | i | 5.2µM | i | i
O=C(Nc1ccc(Cl)cc1)OCCn1nnnc1C(c1ccccc1Cl)N1CCOCC1 (stereo not drawn) | 25.9µM | i | i | 18.4µM | i | i
CCN(Cc1cnn(C)c1)C(=O)c1cc(COc2ccc3c(c2)CCCC3)on1 | 16µM | i | i | 12µM | i | i
COc1cc(OC)c(/C=C/c2cc3ccccc3c[n+]2C)c(OC)c1 | 0.5µM | nt | nt | 1µM | nt | nt
Cc1cc(C)cc(C(=O)OCC(=O)Nc2cccc(S(=O)(=O)NC3=NCCCCC3)c2)c1 | ? | i | i | ? | i | ?
CCCOc1ccc2oc(=O)c3c(c2c1)CCCN3C(=O)CN1CCc2ccccc2C1 | ? | i | i | 23µM | i | i
COc1ccc(C2C(C#N)=C(SCC(=O)Nc3ccc(C)cc3)NC3=C2C(=O)CC(C)(C)C3)cc1 (stereo not drawn) | 23µM | i | i | 16µM | i | -57
O=C1C(=O)N(c2ccccn2)C(c2cccc(F)c2)/C1=C(/O)c1ccccc1 (stereo not drawn) | i | i | nt | i | nt | i
CCCCc1cc(=O)oc2cc(OCC(=O)NC3CCN(Cc4ccccc4)CC3)ccc12 | ? | i | i | ? | i | i
O=C(CSc1nnc(-c2ccccc2O)n1-c1ccccc1)Nc1cccc(C(=O)O)c1 | i | i | i | i | i | i
CCc1ccc(-n2nc3cc(C)c(NC(=O)c4ccccc4C)cc3n2)cc1 | ? | nt | nt | 8.2µM | i | nt
O=C1/C(=C\c2ccc(O)c(O)c2)C(c2ccccc2)=NN1c1ccccc1 | ? | i | i | 20.6µM | i | i
Cc1ccc(SCC(=O)OC(C)C(=O)N2CCc3ccccc32)cc1 (stereo not drawn) | i | i | i | i | nt | i
CCN(c1ccccc1)c1nnc(NC(=O)Nc2ccc(C)cc2)s1 | 13µM | nt | nt | 16µM | i | nt
C=CCNC(=O)CCC(=O)NNc1nc2ccccc2c2nc(-c3ccccc3)nn12 | i | i | nt | ? | i | i
CCc1ccc(CN(C)CC(O)COc2cccc3ccccc23)cc1 (stereo not drawn) | ? | i | i | ? | i | -99.1
Cc1cccc(C(=O)N2CC3(C)CC2CC(C)(C)C3)c1 (stereo not drawn) | 20.6µM | i | i | 23.1µM | i | i
Cc1cc(-n2c(=O)c(C#N)cc3c(=O)n4cccc(C)c4nc32)no1 | ? | i | i | i | i | i
O=Cc1ccc(N2CCOCC2)cc1 | i | nt | nt | i | nt | nt
Cc1ccc(S(=O)(=O)Nc2ccc(O)c3cccnc23)cc1 | 2.9µM | i | i | 6.5µM | ? | i
c1ccc2nc3c(cc2c1)CCCCC3 | 18.4µM | i | i | 13µM | i | i
SMILES | DT40 TDP1 CPT | Six1-Eya2 inh | CtBP-E1A inh | TDP1 cell noCPT | TDP1 inh | IL1B secr inh
CC(=O)[C@@]1(O)CCC2C3CC[C@H]4C[C@@H](O)CC[C@]4(C)C3CC[C@@]21C (stereo partly drawn) | i | i | i | i | i | i
CC(C)CC(=O)Nc1ccc(C(=O)COc2ccc(-c3nnco3)cc2)cc1 | ? | i | i | 23µM | i | i
CCC1CCCCN1C(=O)COc1ccc(N(C)S(=O)(=O)c2ccc(C)cc2)cc1 (stereo not drawn) | 21µM | i | i | 15µM | i | i
Brc1cccc[n+]1Cc1ccccc1C[n+]1ccccc1Br | ? | nt | nt | i | nt | nt
COc1cccc(/C=C/C(=O)N2CCN(S(=O)(=O)c3ccccc3)CC2)c1 | ? | i | i | 21µM | nt | i
Cc1ccc(NC(=O)CCC(=O)c2ccccc2)cc1 | i | i | i | i | nt | i
O=C(O)C1CSC(c2ccccc2)N1C(=O)c1ccco1 (stereo not drawn) | i | i | i | i | i | i
O=C1OCCN1/N=C\c1ccc([N+](=O)[O-])o1 | nt | nt | nt | nt | i[21 µM] | nt
COc1ccccc1OCC(=O)Nc1cc(S(=O)(=O)N2CCCCC2)ccc1N1CCCCC1 | 23µM | i | i | 23µM | i | i
O=c1cc(-c2ccc(O)cc2)oc2ccccc12 | ? | i | i | ? | nt | i
O=C(O)C(C(=O)/C=C/c1ccco1)=C1SCCS1 | i | i | i | ? | 20µM | i
COc1cc(OC)cc(C(=O)NNC(=O)c2ccccn2)c1 | 2.91µM | -91.5 | -90.0 | 6.51µM | i | i
O=C(NCCc1ccccc1)C1CCCN(C(=O)Nc2ccc(F)cc2)C1 (stereo not drawn) | 6.51µM | i | i | 6.51µM | i | i
CCOCC(=O)Nc1cc(C(F)(F)F)ccc1Oc1cccc(Br)c1 | i | i | i | ? | i | i
Cc1cc(=O)oc(C)c1C(=O)N1CCN(c2ccc(F)cc2)CC1 | i | i | i | i | i | i
CC(=O)Nc1ccc(NC(=O)CSc2nc(=O)n(CCCN3CCOCC3)c3c2CCC3)cc1 | i | i | i | i | nt | i
Cc1ccc2nc(SCC(=O)Nc3ccccc3N3CCOCC3)c(C#N)cc2c1 | 4.6µM | i | i | 3.3µM | i | i
CC1(C)CC(Cc2ccc(Cl)nc2)N(C(=O)OC(C)(C)C)C1 (stereo not drawn) | ? | i | i | ? | nt | i
O=Cc1ccc(OC(=O)/C=C/c2ccccc2)cc1 | i | ? | -94.4 | i | nt | i
C=CC[C@H](CC(=O)OC(C)(C)C)C(=O)OC[C@@H]1CCCN1C(=O)[C@@H](CC=C)CC(=O)N[C@H](CO)Cc1ccccc1 | 16µM | i | i | ? | i | i
O=C(NNC1=NC2(CCCC2)Cc2ccccc21)c1cccnc1 | i | i | i | i | i | i
COc1ccc(OC)c(Nc2ncc3c(n2)CCN(Cc2cc(OC)c(OC)c(OC)c2)C3)c1 | 5.8µM | nt | nt | 7.3µM | i | nt
CCC(Cc1ccccc1)NC(=O)c1oc(=O)c2ccccc2c1-c1ccccc1 (stereo not drawn) | ? | nt | nt | ? | i | nt
Cc1cc(C)c2c(C)nn(-c3ccccc3)c2n1 | i | i | i | i | i | i
CCOC(=O)C(C)(C)N(Cc1cccc(C)c1)S(=O)(=O)c1ccc(Cl)c([N+](=O)[O-])c1 | 23µM | i | i | 15µM | i | ?
O=C(NCc1ccccc1Cl)C1CCCN(C(=O)Nc2ccc(F)cc2)C1 (stereo not drawn) | ? | i | i | i | i | i
CCOc1ccccc1NC(=O)NNS(=O)(=O)c1cc(OC)ccc1OC | i | i | i | i | i | i
COc1ccccc1/C=N/NC(=O)c1cccc(NC(=O)c2ccccc2C)c1 | i | i | i | i | i | i
